# Experimental data reported in PubChem BioAssay.
# Calls of active or inactive are those of the source.
# Experiments:
# [1] = small molecules captured by biotinylated probe aFSTL3 – biochemical, small-molecule microarray, fluorescence 635/667, stem cell growth factor project, primary screen (AID 1064); details: higher = more signal;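 further: measures binding of the biotinylated anti-FSTL3 antibody to printed compounds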
# [2] = binders from COS7 lysate, DM2A8 probe, primary screen, torsin A project, cell lysate, small-molecule microarray, fluorescence 635/667 (AID 1065); details: higher = more signal, COS7 lysate expressing mutant human TOR1A
# [3] = small molecules captured by biotinylated probe aFGF2 – biochemical, small-molecule microarray, fluorescence 635/667, stem cell growth factor project, primary screen (AID 1067); details: higher = more signal;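 further: measures binding of biotinylated aFGF2 protein to printed compounds on slides; z-score merges feature fluorescence and signal-to-noise across triplicate slides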
# [4] = small molecules captured by biotinylated probe aFGF10 – biochemical, small-molecule microarray, fluorescence 635/667, stem cell growth factor project, primary screen (AID 1071); details: higher = more signal;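 further: score merges 667 nm spot intensity and signal to noise from triplicate slides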
# [5] = target: Neurogenic locus notch homolog protein 2 (Homo sapiens) (UniProt Q04721); assay: small molecules binding Notch2 protein – biochemical, small-molecule microarray, 635 nm fluorescence, stem cell growth factors, primary screen (AID 1073); details: higher = more signal
# Chain of Neurogenic locus notch homolog protein 2 (Homo sapiens) (Q04721 whole entry, looked up, canonical isoform): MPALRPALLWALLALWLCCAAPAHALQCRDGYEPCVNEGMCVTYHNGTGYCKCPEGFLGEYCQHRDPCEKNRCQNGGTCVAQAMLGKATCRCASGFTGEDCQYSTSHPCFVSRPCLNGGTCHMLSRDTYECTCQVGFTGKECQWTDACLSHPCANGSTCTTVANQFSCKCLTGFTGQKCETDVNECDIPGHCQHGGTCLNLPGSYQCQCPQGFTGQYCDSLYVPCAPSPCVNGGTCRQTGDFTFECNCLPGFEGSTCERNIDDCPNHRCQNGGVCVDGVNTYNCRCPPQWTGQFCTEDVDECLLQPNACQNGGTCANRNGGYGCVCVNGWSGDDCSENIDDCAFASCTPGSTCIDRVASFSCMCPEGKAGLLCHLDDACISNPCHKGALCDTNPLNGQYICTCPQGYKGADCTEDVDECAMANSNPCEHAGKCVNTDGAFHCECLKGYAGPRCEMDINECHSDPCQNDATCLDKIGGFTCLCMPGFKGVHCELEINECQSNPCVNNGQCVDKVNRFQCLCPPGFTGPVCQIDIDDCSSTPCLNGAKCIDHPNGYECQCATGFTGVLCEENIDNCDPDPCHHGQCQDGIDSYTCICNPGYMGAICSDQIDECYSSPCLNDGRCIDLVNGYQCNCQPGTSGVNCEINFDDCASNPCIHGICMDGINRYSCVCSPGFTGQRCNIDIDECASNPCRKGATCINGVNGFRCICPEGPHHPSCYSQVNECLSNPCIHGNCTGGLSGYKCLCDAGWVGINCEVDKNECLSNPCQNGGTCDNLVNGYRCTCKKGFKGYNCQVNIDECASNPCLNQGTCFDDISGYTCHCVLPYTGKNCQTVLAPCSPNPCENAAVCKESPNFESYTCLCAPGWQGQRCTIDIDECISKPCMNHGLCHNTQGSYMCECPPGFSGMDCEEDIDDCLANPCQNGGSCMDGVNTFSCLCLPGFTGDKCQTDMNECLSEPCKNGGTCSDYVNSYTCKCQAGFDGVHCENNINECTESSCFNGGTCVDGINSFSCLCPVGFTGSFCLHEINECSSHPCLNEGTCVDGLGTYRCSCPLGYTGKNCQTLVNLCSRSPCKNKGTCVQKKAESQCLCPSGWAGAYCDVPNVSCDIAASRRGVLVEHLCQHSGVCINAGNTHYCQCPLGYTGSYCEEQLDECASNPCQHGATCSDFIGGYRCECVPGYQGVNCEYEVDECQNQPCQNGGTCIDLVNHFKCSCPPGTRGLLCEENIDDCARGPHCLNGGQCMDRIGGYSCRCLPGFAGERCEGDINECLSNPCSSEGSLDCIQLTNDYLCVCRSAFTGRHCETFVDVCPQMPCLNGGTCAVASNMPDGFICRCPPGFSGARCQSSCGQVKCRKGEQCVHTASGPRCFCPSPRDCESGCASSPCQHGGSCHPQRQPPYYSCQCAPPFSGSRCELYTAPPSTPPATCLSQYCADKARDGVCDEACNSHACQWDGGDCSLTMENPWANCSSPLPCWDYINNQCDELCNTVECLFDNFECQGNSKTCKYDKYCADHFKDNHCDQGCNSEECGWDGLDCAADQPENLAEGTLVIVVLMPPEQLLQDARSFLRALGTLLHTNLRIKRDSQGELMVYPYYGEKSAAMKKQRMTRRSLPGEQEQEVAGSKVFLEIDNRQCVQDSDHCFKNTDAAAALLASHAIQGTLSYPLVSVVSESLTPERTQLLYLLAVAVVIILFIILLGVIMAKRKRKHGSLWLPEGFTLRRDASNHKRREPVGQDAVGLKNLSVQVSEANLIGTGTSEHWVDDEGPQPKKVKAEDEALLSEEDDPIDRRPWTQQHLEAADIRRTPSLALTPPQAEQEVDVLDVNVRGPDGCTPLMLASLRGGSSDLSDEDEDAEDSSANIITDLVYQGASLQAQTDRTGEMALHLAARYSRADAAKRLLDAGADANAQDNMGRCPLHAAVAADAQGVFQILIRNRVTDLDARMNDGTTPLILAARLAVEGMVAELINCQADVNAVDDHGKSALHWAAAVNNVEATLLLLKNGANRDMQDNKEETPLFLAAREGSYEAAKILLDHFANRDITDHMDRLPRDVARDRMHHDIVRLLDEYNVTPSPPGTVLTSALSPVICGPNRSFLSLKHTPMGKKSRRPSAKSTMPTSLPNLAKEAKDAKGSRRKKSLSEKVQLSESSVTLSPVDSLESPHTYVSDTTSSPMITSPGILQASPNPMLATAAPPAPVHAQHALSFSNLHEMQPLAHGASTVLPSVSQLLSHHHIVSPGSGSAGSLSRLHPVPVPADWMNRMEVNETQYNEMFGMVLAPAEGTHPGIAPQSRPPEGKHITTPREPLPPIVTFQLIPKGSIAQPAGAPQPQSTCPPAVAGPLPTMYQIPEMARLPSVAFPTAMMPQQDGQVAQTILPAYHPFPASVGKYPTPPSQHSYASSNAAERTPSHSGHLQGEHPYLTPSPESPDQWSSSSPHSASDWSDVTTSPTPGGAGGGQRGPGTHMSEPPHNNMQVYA
# [6] = target: Pro-neuregulin-1, membrane-bound isoform (Homo sapiens) (UniProt Q02297); assay: small molecules binding neuregulin-1 protein – biochemical, small-molecule microarray, fluorescence 635/667, psychiatric disease protein project, primary screen (AID 1075); details: NRG1 binding, 635 nm fluorescence, higher = more signal;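 further: score combines 667 nm spot fluorescence with signal to noise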
# Chain of Pro-neuregulin-1, membrane-bound isoform (Homo sapiens) (Q02297 whole entry, looked up, the tested form may be a part, canonical isoform): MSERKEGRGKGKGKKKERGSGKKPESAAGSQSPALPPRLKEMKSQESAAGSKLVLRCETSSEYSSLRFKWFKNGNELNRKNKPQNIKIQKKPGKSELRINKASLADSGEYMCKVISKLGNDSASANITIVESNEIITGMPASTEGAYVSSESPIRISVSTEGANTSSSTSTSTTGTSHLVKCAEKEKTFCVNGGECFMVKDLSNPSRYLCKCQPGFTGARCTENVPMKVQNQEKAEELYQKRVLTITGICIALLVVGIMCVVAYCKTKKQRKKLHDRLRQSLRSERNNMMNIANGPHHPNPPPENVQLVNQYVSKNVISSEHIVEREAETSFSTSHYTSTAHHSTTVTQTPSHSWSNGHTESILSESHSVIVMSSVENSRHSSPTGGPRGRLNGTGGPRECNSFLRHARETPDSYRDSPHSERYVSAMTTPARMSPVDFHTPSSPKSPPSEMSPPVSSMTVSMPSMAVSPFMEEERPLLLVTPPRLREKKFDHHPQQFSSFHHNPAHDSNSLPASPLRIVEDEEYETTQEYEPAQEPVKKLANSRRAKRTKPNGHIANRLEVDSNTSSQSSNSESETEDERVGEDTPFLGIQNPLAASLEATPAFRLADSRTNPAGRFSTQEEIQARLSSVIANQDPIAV
# [7] = system: Neuregulin-1 EGF-like domain; assay: small molecules binding NRG1 EGF domain – biochemical, small-molecule microarray, 635 nm fluorescence, primary screen (AID 1081); details: higher = more signal;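 further: binding of the protein to compounds printed on small-molecule microarray slides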
# [8] = FRG1 expression reporter modulators in myotubes – cell-based, C2C12 myotubes, firefly/Renilla luciferase, luminescence, FRG1 inhibition for FSHD, primary screen (AID 1084); details: FRG1 promoter luciferase, higher = more signal, called active from +8 up or from −8 down
# [9] = small molecules captured by biotinylated probe aFST – biochemical, small-molecule microarray, fluorescence 635/667, stem cell growth factor project, primary screen (AID 1086); details: higher = more signal;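 further: score merges 667 nm fluorescence with signal-to-noise of each printed compound spot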
# [10] = binders of probe aHhip on microarray, primary screen, stem cell growth factor project, biochemical, small-molecule microarray, fluorescence 635/667 (AID 1087); details: higher = more signal;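 further: score merges spot fluorescence at 667nm with spot signal to noise ratio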
Compound,composite z-score [1],composite z-score [2],composite z-score [3],composite z-score [4],composite z-score [5],composite z-score [6],composite z-score [7],z-score [8],composite z-score [9],composite z-score [10]
COCC(=C=CC[C@H](O)c1ccc(OCCO)cc1)C[C@H](O)c1cc(Cl)cc(Cl)c1O,-0.327,0.95,-0.0125,0.754,0.623,0.458,1.16,-3.67 (inactive),0.582,0.0505
CCCNC(=O)[C@@H]1c2ccccc2C(=O)N(Cc2ccccc2)[C@H]1c1ccc(CO)cc1,0.0651,-0.427,-0.0861,-0.533,-0.195,1.09,1.11,-1.14 (inactive),-0.115,0.132
O=C1[C@]2(CO)C=C(Br)[C@@H](C[C@@H]2c2ccccc2)[C@@]12CO2,-0.333,-0.61,-0.0507,-0.0238,0.0861,0.251,0.245,1.2 (inactive),-0.0624,-0.134
O=C1N(CCS(=O)(=O)c2ccccc2)Cc2ccccc2C[C@]12N=C(c1ccc(OCCCO)cc1)O[C@@H]2c1ccccc1,1.36,0.97,0.0901,-0.0674,0.633,1.33,1.31,-0.436 (inactive),0.607,-0.27
CC(=O)Nc1cc(Br)ccc1C(=O)O,-0.135,-0.387,0.0308,0.239,0.425,0.541,0.748,0.466 (inactive),0.353,-0.221
O=C1OCCC=C[C@H]2OC34C=CCN(Cc5ccccc5)C(=O)[C@H]3N(CCCCCCO)C(=O)[C@@H]4C12 (stereo not given in full),0.359,-1.01,-0.196,-0.384,-0.91,1.88,0.92,-0.386 (inactive),-0.26,-0.621
COc1cc2c(cc1O)C(C)N(Cc1cccc(OC(F)(F)F)c1)CC2 (stereo not given),0.067,-0.142,0.139,0.953,1.23,2.13,1.47,0.734 (inactive),0.226,-0.205
C=CCC(OC(C)=O)[C@@H]1[C@@H](N(Cc2ccc(-c3cccc(C(F)(F)F)c3)o2)C(=O)c2ccc(C)cc2)c2cc(OCCCO)ccc2N1C(=O)c1ccc(-c2ccccc2)cc1 (stereo not given in full),-0.322,-0.179,-0.129,0.265,0.0105,-0.416,-0.515,0.887 (inactive),0.137,-0.214
O=C1C=CC(=O)[C@@H]2CC(COc3ccccc3)=C3[C@@H](CCc4ccccc4)OB(O)C[C@@H]3[C@H]12,0.232,2.47,-0.132,0.272,0.222,-0.18,0.184,-1.29 (inactive),-0.467,0.176
COC(=O)C[C@H]1O[C@]2(C(=O)N(Cc3ccccc3)c3ccc(NC(C)=O)cc32)[C@@H](C)[C@@H]1[Si](C)(C)c1ccc(OC)cc1,-0.383,-0.148,-0.0543,0.489,1.12,0.264,0.882,-1.98 (inactive),0.113,-0.273
O=C1OCCC=C[C@H]2OC34C=CCN(c5ccc6ccccc6c5)C(=O)[C@H]3N(CCCCCO)C(=O)[C@@H]4C12 (stereo not given in full),1.05,2.06,-0.116,0.0074,-0.377,2.17,1.57,-0.517 (inactive),-0.188,0.0176
CCOC(=O)C[C@H]1[C@H](OC(=O)c2ccc(-c3ccccc3)cc2)[C@@H](NC(=O)c2ccc3ccccc3c2)c2cc(OCCCO)ccc2N1C(=O)Cc1ccc(OC)cc1,-0.325,0.228,0.0325,0.0493,0.425,0.15,-0.733,1.21 (inactive),0.628,-0.134
O=C(CS)NCCCCCCNC(=O)[C@@H]1C[C@@H]2C(=O)N3CCC[C@H]3C(=O)N2[C@@H]1c1ccc(O)cc1,0.525,0.0083,-0.111,0.589,-0.473,0.494,1.38,0.999 (inactive),-0.28,-0.254
N#Cc1ccc(NN2C(C(O)C3CCCCC3)C=CC3C(=O)N(c4ccccc4)C(=O)C32)cc1 (stereo not given),0.0086,-0.433,0.0429,0.461,1.58,1.31,1.33,-0.585 (inactive),1.38,0.754
Cc1c(NC(=O)CC#N)c(=O)n(-c2ccccc2)n1C,-0.436,0.114,-0.0996,0.374,0.348,0.379,0.483,1.66 (inactive),0.404,-0.498
O=C1O[C@H](c2ccccc2)[C@H](c2ccccc2)N2[C@H]1[C@@H](C(=O)O)[C@]1(C(=O)Nc3ccc(C#CC4(O)CCCCCC4)cc31)[C@H]2c1ccc(OCCO)cc1,-0.133,-0.337,0.0201,0.564,0.263,1.85,1.14,1.11 (inactive),1.07,-0.0994
COC(=O)c1ccc(C(O)C2C=CC3C(=O)N(C)C(=O)C3N2NC(=O)OC(C)(C)C)o1 (stereo not given),-0.0154,0.252,0.0942,1.03,1.48,1.34,1.29,0.896 (inactive),0.76,-0.0024
